According to the supplement of paper PMC6555819:

These sequences were tested on VDR homodimer (NR concentration 270 nM) (assay: PBM binding z-score (relative to random genomic background probes); higher = stronger binding; sequences stand for … in GC…GCGATTGACAGCGTAGAATGAAGG).
Outline: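 Ligand-free nuclear receptor dimers were bound for 1 h to custom Agilent 4×180K protein-binding microarrays. Detection used antibodies against each partner (one per run). Binding z-scores rest on regression-normalized fluorescence, with random background probes as the reference.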

Sequence | PBM binding z-score
GTTACAGGGTCAGCTAGAGGCCAGAGTATGGAAA | 1.01
TCTTATAGGTAAAGGTGAAAGTCGAACGATATGA | 0.315
AGAACGAGGGCACGCAGAGTTGATAGCAGAGTAG | 1.86
CGAGCTAGGTCATCCAGGACAGTGAATACATTGA | 1.91
CGTCCAAGGTCAGAGGTCAGTGAAGAGATGACGG | 2.61
TCATATAGGTAAATGCTAGGTCAAAGTCCGATCT | 1.35
CAGCCTAGGTCACGGCCAGTATAGGAGGAACGTT | 0.435
TGTCAAAGTTCAAAGGTAACGTTAGTATCCACAC | 3.97
TCTTGTAGATCAAAGGTTAGGAAAGCCGAAGCCT | -0.493
CGTCCAAGGTCAAGTTCAGTGAAAGAGACTCGAA | 4.75
CAAACTAGGTAACGAAAGGTCAAAGTCGAATGAC | 2.25
CCTAGCAGGCCAGGGTTACTCAAGCATTTCGCTT | -0.788
GTACCAAGGTGAATAGGTCGTTGCTGAGTAGGCG | -0.166
ACTTACGGGTCACCGAGGTTATAGCACGCGTATA | 4.59
GCTGCTAGGTCAAATGATGGTCAGCTAAAGCTCG | -0.00739
AATACAGGGTCACTCGGCCAGAGTAGGTACGAAT | 2.84
TAGCCTAGGTTAGATCGGGCCAGTATACGCTATA | -0.374
TCATATAGGTAATACATGTGAAAGTCGGCATCTA | 0.128
ATACCAGGGTGATCGTGAGGTCGTTGATACTAAC | 2.64
CCTATTAGTTGACCATAAGGGCATCCGAAGCTCG | 1.26

Sequence | PBM binding z-score
CGTACAAGGTCAATGCTAGGTCAGTGAAAGCATT | 3.22
TCTGCTAGGTCAGTTCGTCAGCTAACGAGCTGCC | 0.389
TCGAGTAGTTTAGGGGCATTCAGAATGGCGTCGA | 1.55
GTACCAAGGTGAATAGGTCGTCGATGAGTAGGCG | -0.13
CTCGAAAGGACGGTTGAGGTGAGTATACGGATAA | 0.0364
GGAACGAGGGCAAGGTGATAGCAGAGTTTGATGG | 2.05
TAGCCTAGGTCATGCGGGCCATTATAGTGTCGGC | 1.49
GCTCGGAGGACAAGCTCAGAGCTTTGTCCGTAGA | -0.467
GCAGACAGGTGAAACGCAGGTAAATCAGGGTGGC | -0.336
GCTTGTAGATCAAGGTTAAGAAAGACTAAGCTAA | -0.377
AGTCAAAGTTCACTAGGTAACGTGAGATTCAGCT | 3.17
CTACCGAGGTGAACAAGGTCGTTGATTACTATTC | 3.13
CAAACTAGGTCAAGGTCAATGTCGGTTTGTGCCA | 4.11
TCTCGGAGGACACGACAGGTCAGAGCTCGACATC | 0.677
TAGCCTAGGTCATTGGGCGAGTATAGTACGCATC | 1.08
GCTAGTTGGTCAGTAAAACGTCACACACCGGTCG | -0.255
CTGACTGGGGCAAAGGTTACCATACTCAGTACGA | 0.376
CCTTACGGGTCACTCCAGCTTATAGCATCGGAGT | 0.747
GCATATAGGTAATACAAGGTGAACGTCCGATTGT | 0.386
ACTCGGAGGACAAAGGCCAGAGCTACGCCAGTGA | -0.537
